Drawing on PubChem BioAssay (EPA / NIEHS), this text covers outcome and AC50 for 7 molecules.

Active and inactive are the calls of the source. Rule for the calls: active = hit-call score of the fitted dose curve at least 0.9, where 1 is the maximum; inactive = score below 0.9.

Assay [1] in a line: APR_HepG2_CellCycleArrest_24hr: Apredica 24-hour HepG2 Assay for Cell Cycle Arrest (AID 2282905).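 Note: cell cycle arrest scored as ratio of 2N to 4N nuclear DNA content.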 The settings on record: imaging, actives raise or lower the signal. The procedure, abridged: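 Step one: dose HepG2 with test compounds, 0.39–200 uM, 0.5% DMSO, 24 hr. Step two: fix, permeabilize, stain nuclei with Hoechst 33342. Step three: image six fields per well at 20x, quantify DNA content, fit bidirectionally relative to DMSO.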

Assay [2] can be described thus: APR_HepG2_NuclearSize_24hr: Apredica 24-hour HepG2 Assay for Nuclear Size (AID 2282907). The settings on record: high-content imaging, actives raise or lower the signal. The procedure, abridged: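 After fixation and permeabilization, 24-hr-treated HepG2 cells were stained with Hoechst 33342 and imaged on an ArrayScan (20x). Doses spanned 0.39–200 uM in duplicate. Nuclear diameter changes in either direction were fitted relative to 0.5% DMSO controls.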

A short description of assay [3]: APR_HepG2_CellLoss_24hr: Apredica 24-hour HepG2 Assay for Cell Loss (AID 2282908).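 For AC50: fit in both directions so a hit may be cell loss or gain.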 The settings on record: high-content imaging. In a few lines:
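Duplicate wells received compound at ten concentrations (0.39–200 uM; final DMSO 0.5% v/v). After fixation with formaldehyde, nuclei stained with Hoechst 33342 were imaged at 20x. Loss or gain of cell count was fitted relative to DMSO controls.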

Assay [4] is described as follows: APR_HepG2_MicrotubuleCSK_24hr: Apredica 24-hour HepG2 Assay for Microtubule CSK Stabilty (AID 2282909). The settings on record: HepG2 microtubule cytoskeleton imaging, actives raise or lower the signal. In a few lines: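 Microtubule stability is scored from tubulin immunofluorescence in fixed HepG2 cells imaged at 20x. Cells receive ten compound concentrations up to 200 uM for 24 h; taxol and DMSO serve as positive and negative controls.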

The nature of assay [5]: APR_HepG2_MitoticArrest_24hr: Apredica 24-hour HepG2 Assay for Mitotic Arrest (AID 2282910). The settings on record: high-content imaging, actives raise or lower the signal. In a few lines:
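High-content imaging of fixed HepG2 cells labeled with Hoechst 33342 and anti-phospho-histone H3, after 24 h treatment. Ten concentrations 0.39 to 200 uM in duplicate, final DMSO 0.5%; changes fitted both directions relative to DMSO.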

Assay [6] in a line: APR_HepG2_MitoMembPot_24hr: Apredica 24-hour HepG2 Assay for Mitochondrial Membrane Potential (AID 2282911). The note with it: imaging, actives raise or lower the signal. In a few lines: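 HepG2 cells exposed 24 h to 0.39–200 uM compounds in duplicate, 0.5% v/v DMSO final. MitoTracker Red CMXRos 250 nM loaded 30 min before formaldehyde fixation; high-content imaging at 20x, bidirectional fit versus DMSO.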

The nature of assay [7]: APR_HepG2_MitoMass_24hr: Apredica 24-hour HepG2 Assay for Mitochondrial Mass (AID 2282912). The settings on record: high-content imaging, actives raise or lower the signal. The procedure, abridged: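 Readout: fluorescence of MitoTracker Red CMXRos (250 nM, added 30 min pre-fixation) in fixed HepG2 cells imaged by HCS. Exposure lasted 24 hr at 0.39–200 uM; increases and decreases were both fitted relative to DMSO.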

Assay [8] in a line: APR_HepG2_p53Act_24hr: Apredica 24-hour HepG2 Assay for p53 Activation (AID 2282913).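 Note: p53 protein immunofluorescence averaged per cell in HepG2 with Hoechst nuclei.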 The settings on record: high-content imaging, actives raise or lower the signal. The procedure, abridged:
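HepG2 cells exposed 24 h to compounds at 0.39–200 uM in duplicate, 0.5% v/v DMSO final; fixed, permeabilized, stained with anti-p53 antibody and Hoechst 33342; fluorescence imaging; bidirectional curve fit versus DMSO.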

A short description of assay [9]: APR_HepG2_CellCycleArrest_72hr: Apredica 72-hour HepG2 Assay for Cell Cycle Arrest (AID 2282914). The settings on record: high-content imaging, actives raise or lower the signal. The procedure, abridged: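 HepG2 cells exposed 72 h in duplicate to 0.39–200 uM compound, 0.5% DMSO final. Formaldehyde-fixed, Hoechst 33342-stained nuclei imaged at 20x, six fields per well; DNA content per valid cell quantified by cell-cycle image analysis, bidirectional fit versus DMSO.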

The nature of assay [10]: APR_HepG2_CellLoss_72hr: Apredica 72-hour HepG2 Assay for Cell Loss (AID 2282915). The settings on record: high-content imaging. The procedure, abridged: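 Cell number comes from Hoechst 33342-labelled nuclei, imaged at 20x after 3.7% formaldehyde fixation. Dosing was 0.39–200 uM, ten concentrations in duplicate, 0.5% DMSO final, for 72 h. Bidirectional fit relative to DMSO baseline.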

Assay [11] can be described thus: APR_HepG2_P-H2AX_72hr: Apredica 72-hour HepG2 Assay for H2AX Phosphorylation (AID 2282916).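 Note: phospho-histone H2A.x immunostain intensity per cell marking DNA damage.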 The note with it: imaging, actives raise or lower the signal. In a few lines:
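Phospho-H2A.x imaging endpoint in HepG2 after 72 hr compound exposure (0.39–200 uM, duplicate wells). Activity derived by bidirectional curve fitting with DMSO as baseline.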

Assay [12] is described as follows: APR_HepG2_MitoMembPot_72hr: Apredica 72-hour HepG2 Assay for Mitochondrial Membrane Potential (AID 2282917). The settings on record: imaging, actives raise or lower the signal. The procedure, abridged: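 Membrane potential read by MitoTracker Red CMXRos (250 nM, 30 min, pre-fixation) fluorescence imaging of HepG2 after 72 hr exposure. Ten concentrations, 0.39–200 uM, duplicate wells, 0.5% DMSO; fitted in both directions against DMSO baseline.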

The nature of assay [13]: APR_HepG2_MitoticArrest_72hr: Apredica 72-hour HepG2 Assay for Mitotic Arrest (AID 2282918). The note with it: high-content imaging, actives raise or lower the signal. In a few lines:
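HepG2 cells treated 72 h at 0.39–200 uM, 0.5% DMSO final; formaldehyde-fixed, stained with Hoechst 33342 and phospho-histone H3 antibody, imaged by high-content fluorescence; bidirectional fit versus DMSO.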

Assay [14] can be described thus: APR_HepG2_MicrotubuleCSK_72hr: Apredica 72-hour HepG2 Assay for Microtubule CSK Stabilty (AID 2282919). The settings on record: HepG2 microtubule cytoskeleton, high-content imaging, actives raise or lower the signal. The procedure, abridged:
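High-content imaging of alpha-tubulin staining in fixed HepG2 cells after 72 hr treatment with ten concentrations from 0.39 to 200 uM (0.5% DMSO). Fitting was bidirectional against DMSO; taxol served as positive control.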

The nature of assay [15]: APR_HepG2_P-H2AX_24hr: Apredica 24-hour HepG2 Assay for H2AX Phosphorylation (AID 2282920). The note with it: high-content imaging, actives raise or lower the signal. The procedure, abridged:
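HepG2 cells dosed 24 h at 0.39–200 uM (10 points, duplicate, 0.5% DMSO final). Formaldehyde-fixed and permeabilized, then immunostained for phospho-H2A.x with Hoechst. Fluorescence quantified by high-content imaging, fitted bidirectionally versus DMSO.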

Assay [16] is described as follows: APR_HepG2_StressKinase_72hr: Apredica 72-hour HepG2 Assay for Stress Kinase (AID 2282921). The note with it: HepG2 stress kinase (phospho-c-Jun) imaging, actives raise or lower the signal. The procedure, abridged: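 Stress kinase signal reflects nuclear phospho-c-Jun staining in fixed, permeabilized cells exposed 72 h to compound at 0.39–200 uM; DMSO-normalized, fitted for increases or decreases.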

Assay [17] can be described thus: APR_HepG2_StressKinase_24hr: Apredica 24-hour HepG2 Assay for Stress Kinase (AID 2282922). The note with it: HepG2 stress kinase (phospho-c-Jun) imaging, actives raise or lower the signal. In a few lines:
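High-content imaging of phospho-c-Jun immunofluorescence in fixed, permeabilized HepG2 cells after 24 h dosing. Ten concentrations, 0.39 to 200 uM, run in duplicate at 0.5% v/v DMSO; gain or loss of signal versus DMSO.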

Assay [18] can be described thus: APR_HepG2_p53Act_72hr: Apredica 72-hour HepG2 Assay for p53 Activation (AID 2282923).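 Note: average cellular p53 protein immunofluorescence intensity in HepG2 cells.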 The note with it: high-content imaging, actives raise or lower the signal. In a few lines: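 Fixed-cell p53 staining (sheep primary, Cy5 secondary) measured by fluorescence imaging following 72 hr treatment at 0.39–200 uM in 0.5% DMSO; DMSO served as negative control and baseline.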

Assay [19] is described as follows: APR_HepG2_MitoMass_72hr: Apredica 72-hour HepG2 Assay for Mitochondrial Mass (AID 2282924).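 Note: MitoTracker Red CMXRos stain intensity per cell imaged as mitochondrial mass.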 The note with it: high-content imaging, actives raise or lower the signal. In a few lines: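 Readout is imaged MitoTracker Red (250 nM, 30 min, pre-fixation) signal, fitted bidirectionally against DMSO baseline. Human HepG2 liver cells received compound 0.39–200 uM in duplicate for 72 hr, final DMSO 0.5%.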

Assay [20] in a line: APR_HepG2_NuclearSize_72hr: Apredica 72-hour HepG2 Assay for Nuclear Size (AID 2282925). The settings on record: high-content imaging, actives raise or lower the signal. The procedure, abridged:
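Nuclear size was read by high-content imaging of Hoechst 33342 stain after formaldehyde fixation. Compounds ran 72 h on HepG2 at 0.39 to 200 uM, with final DMSO 0.5% v/v. Curves fitted both directions relative to DMSO control.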

As to `O=[N+]([O-])c1ccc(Oc2ccc(Cl)cc2Cl)cc1`, the molecule was called inactive in assay [1], in assay [2], in assay [4], in assay [5], in assay [6] and in [7]. Also, the result in [8], in assay [9], in assay [11], in assay [12], in assay [14] and in assay [15] was inactive. In addition, the molecule was classed as inactive in [16], in [17], in [18], in assay [19] and in [20]. Also, the AC50 was 80.8 µM (active) in assay [3], 89.7 µM (active) in assay [10] and 71 µM (active) in [13].
As for `CCCSC(=O)N(CCC)CCC`, the call in [1], in assay [2], in [3], in assay [4], in assay [5] and in assay [6] was inactive. The call in assay [7], in assay [8], in assay [9], in [10], in [11] and in assay [12] was inactive. Moreover, the call in [13], in assay [15], in assay [16], in [17], in assay [18] and in assay [19] was inactive. In addition, the call in assay [20] was inactive.
With `Cn1cc(-c2ccccc2)c(=O)c(-c2cccc(C(F)(F)F)c2)c1`, the figures for the AC50 in assay [1] and in assay [10] were 57.4 µM (active) and 64.3 µM (active), respectively. For the same molecule, the call in [2], in [3], in assay [4], in assay [5], in assay [6] and in [7] was inactive. Besides, the molecule was called inactive in assay [8], in assay [11], in assay [12], in assay [13], in [14] and in assay [15]. For the same molecule, the molecule was classed as inactive in assay [16], in assay [17], in assay [18], in [19] and in assay [20].
For the molecule `OCCCl`, the call in assay [1], in assay [2], in assay [3], in assay [4], in assay [5] and in assay [6] was inactive. For the same molecule, the outcome in assay [7], in assay [8], in [10], in assay [11], in assay [12] and in assay [13] was inactive. Further, the molecule was called inactive in assay [14], in assay [15], in assay [16], in assay [17], in assay [18] and in assay [19]. Moreover, the result in assay [20] was inactive.
As for `Nc1ccc(N=Nc2ccccc2)cc1`, the AC50 in assay [1] was 75.5 µM (active); in assay [9], 23.6 µM (active); in assay [10], 99.4 µM (active); in [11], 63.4 µM (active); in [18] it was 71.1 µM (active). Besides, the outcome in [2], in [3], in [4], in assay [5], in [6] and in [7] was inactive. The outcome in assay [8], in assay [15], in assay [16], in assay [17] and in assay [20] was inactive.
Turning to `Clc1ccc(C(c2ccc(Cl)cc2)C(Cl)(Cl)Cl)cc1`, the call in [1], in assay [4], in [14], in assay [16], in assay [18] and in assay [19] was inactive. For the same molecule, in assay [20], the result was inactive. For the same molecule, the AC50 was 56.5 µM (active) in assay [2]; 57.9 µM (active) in assay [3]; 50.1 µM (active) in assay [5]; 30.3 µM (active) in assay [6]; 44.4 µM (active) in [7]; 54.7 µM (active) in assay [8]. Further, the AC50 in assay [10] was 50.5 µM (active); in assay [11], 50.2 µM (active); in [12], 30.4 µM (active); in [13], 42.6 µM (active); in assay [15], 50.5 µM (active); in [17], 51.9 µM (active).
Take `COP(=S)(OC)SCN1C(=O)c2ccccc2C1=O`: the outcome in [1], in assay [2], in [3], in assay [4], in assay [5] and in assay [6] was inactive. Further, the molecule was classed as inactive in [7], in [8], in assay [10], in assay [11], in [12] and in [13]. Further, the outcome in [14], in assay [15], in assay [16], in [17], in assay [18] and in assay [19] was inactive. In addition, in assay [20], the outcome was inactive.
